This is an account of results in PubChem BioAssay.

Assay [1] addresses Nuclear receptor coactivator 3 (Homo sapiens) (UniProt Q9Y6Q9). In words: SRC3 coactivator transcriptional activity inhibitors, confirmation, cell-based, luminescence, quadruplicate (AID 588792;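 active = mean inhibition over 43.08%, the solvent-only control mean plus 3 SD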;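 note: 0% = DMSO treated cells and 100% = gossypol at 36 µM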). The note with it: HEK293 GAL4-SRC3 luciferase reporter, at 3.6 µM, active compounds read high. Background: A reporter such as luciferase makes a cellular process visible.
Assay [2] deals with transactivating tegument protein VP16 (Human herpesvirus 1), Gal4-VP16 luciferase reporter. In words: VP16 transactivation inhibitors, counter-screen for SRC3 inhibitor project, cell-based, luminescence, high throughput (AID 588794). The note with it: mammalian cells, VP16-driven luciferase reporter luminescence; at 3.6 µM; active compounds read high. On the technique in general: The purpose of a counterscreen is to sort out artefacts and off-target activity.

Assay [3] has as its target Nuclear receptor coactivator 1 (Homo sapiens) (UniProt Q15788). In words: SRC1 coactivator transcriptional activity inhibitors, confirmation, cell-based, luminescence, quadruplicate (AID 588820;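 active = mean inhibition above 46.68%, the untreated control wells mean plus 3 SD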;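 note: 0% = DMSO wells and 100% = gossypol 36 µM treated wells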). Particulars: HEK293 GAL4-SRC1 luciferase reporter, at 3.6 µM, active compounds read high.
Assay [4] can be described thus: VP16 transactivation inhibitors, counter-screen for SRC1 inhibitor project, cell-based, luminescence, high throughput (AID 588824; in the data active = inhibition above about 25%). The note with it: cell-based VP16 transactivation luciferase luminescence; at 3.6 µM; active compounds read high.
In assay [5] the test system is transactivating tegument protein VP16 (Human herpesvirus 1). Put plainly: VP16 transactivation reporter inhibitors, counter-screen for SRC2 inhibitor project, cell-based, luminescence, single concentration (AID 652007; in the data active = inhibition above about 36%). Particulars: cell-based VP16 transactivation luciferase reporter, at 8.9 µM, active compounds read high.
Assay [6] concerns the target Nuclear receptor coactivator 2 (Homo sapiens) (UniProt Q15596). In words: SRC2 coactivator transcriptional activity inhibitors, confirmation, cell-based, luminescence, HEK293, triplicate (AID 652008;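 active = mean inhibition above 46.5%, the solvent-only control mean plus 3 SD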;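 note: 0% = DMSO-treated cells and 100% = Gossypol at 36 µM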). The note with it: HEK293 GAL4-SRC2 luciferase reporter, at 8.9 µM, active compounds read high.
A short description of assay [7]: Gal4-VP16 luciferase reporter inhibitors, counter-screen for COUP-TFII antagonist project, cell-based, luminescence, HEK293 (AID 687007; in the data active = inhibition above about 13%). The note with it: at 8.5 µM, active compounds read high.
Assay [8] deals with COUP transcription factor 2 (Homo sapiens) (UniProt P24468). Put plainly: NR2F2 transcriptional activity inhibitors, confirmation, cell-based, luciferase reporter, HEK293, triplicate (AID 687008;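 active = mean inhibition over three repeats above a set limit taken from the earlier primary screen, cut at about 38% in these data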;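 note: 100% = cells given the luciferase reporter alone without the COUP-TF2 vector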). The note with it: HEK293 NGFI-A luciferase reporter, luminescence; at 8.5 µM; active compounds read high.

Molecules are shown by their SMILES. Values without a mark were called inactive. Some of the results follow. Active and inactive are the calls of the source. Cut-off read from the data, not from the text of the source, unless noted: active = inhibition above about 30%; inactive = the rest.

Nuclear receptor coactivator 2 (Homo sapiens), sequence (Q15596 whole entry, looked up, the tested form may be a part): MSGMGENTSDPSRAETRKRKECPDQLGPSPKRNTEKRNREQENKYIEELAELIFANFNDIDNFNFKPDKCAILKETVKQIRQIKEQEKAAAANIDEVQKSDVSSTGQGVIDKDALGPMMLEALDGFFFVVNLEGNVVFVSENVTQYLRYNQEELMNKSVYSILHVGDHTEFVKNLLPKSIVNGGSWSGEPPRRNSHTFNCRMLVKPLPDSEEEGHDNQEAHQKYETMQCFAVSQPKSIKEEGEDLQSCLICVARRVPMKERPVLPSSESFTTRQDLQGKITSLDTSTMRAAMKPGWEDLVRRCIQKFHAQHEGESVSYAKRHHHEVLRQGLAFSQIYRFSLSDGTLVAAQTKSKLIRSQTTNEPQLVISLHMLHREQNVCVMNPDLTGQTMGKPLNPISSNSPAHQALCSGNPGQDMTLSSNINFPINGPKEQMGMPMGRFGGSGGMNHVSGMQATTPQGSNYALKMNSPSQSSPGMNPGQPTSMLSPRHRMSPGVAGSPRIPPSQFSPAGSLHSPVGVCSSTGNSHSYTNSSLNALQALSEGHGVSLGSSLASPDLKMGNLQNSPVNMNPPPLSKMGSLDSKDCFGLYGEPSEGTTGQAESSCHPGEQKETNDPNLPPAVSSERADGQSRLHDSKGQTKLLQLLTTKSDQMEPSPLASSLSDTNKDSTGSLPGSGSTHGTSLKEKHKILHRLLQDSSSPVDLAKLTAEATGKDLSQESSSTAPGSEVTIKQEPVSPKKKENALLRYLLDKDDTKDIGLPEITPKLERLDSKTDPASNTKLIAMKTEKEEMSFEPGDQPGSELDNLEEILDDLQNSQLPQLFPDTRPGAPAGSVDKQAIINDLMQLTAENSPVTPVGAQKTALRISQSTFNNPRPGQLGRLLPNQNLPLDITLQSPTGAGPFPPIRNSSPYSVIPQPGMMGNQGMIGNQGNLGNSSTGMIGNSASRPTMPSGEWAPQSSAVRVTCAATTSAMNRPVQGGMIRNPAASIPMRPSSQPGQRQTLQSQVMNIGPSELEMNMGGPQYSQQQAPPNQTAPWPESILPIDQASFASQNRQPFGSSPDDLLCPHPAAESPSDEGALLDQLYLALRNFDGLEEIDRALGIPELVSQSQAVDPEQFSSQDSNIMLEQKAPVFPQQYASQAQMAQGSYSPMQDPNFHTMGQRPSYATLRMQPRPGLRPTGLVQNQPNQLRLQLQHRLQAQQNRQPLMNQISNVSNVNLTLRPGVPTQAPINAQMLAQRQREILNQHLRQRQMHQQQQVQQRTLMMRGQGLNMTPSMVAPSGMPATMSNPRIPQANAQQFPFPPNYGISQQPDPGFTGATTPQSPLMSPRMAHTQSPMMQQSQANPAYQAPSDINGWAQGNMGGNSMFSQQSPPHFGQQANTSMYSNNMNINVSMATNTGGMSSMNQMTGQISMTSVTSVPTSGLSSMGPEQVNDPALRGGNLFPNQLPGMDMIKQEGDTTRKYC
Nuclear receptor coactivator 1 (Homo sapiens), sequence (Q15788 whole entry, looked up, the tested form may be a part): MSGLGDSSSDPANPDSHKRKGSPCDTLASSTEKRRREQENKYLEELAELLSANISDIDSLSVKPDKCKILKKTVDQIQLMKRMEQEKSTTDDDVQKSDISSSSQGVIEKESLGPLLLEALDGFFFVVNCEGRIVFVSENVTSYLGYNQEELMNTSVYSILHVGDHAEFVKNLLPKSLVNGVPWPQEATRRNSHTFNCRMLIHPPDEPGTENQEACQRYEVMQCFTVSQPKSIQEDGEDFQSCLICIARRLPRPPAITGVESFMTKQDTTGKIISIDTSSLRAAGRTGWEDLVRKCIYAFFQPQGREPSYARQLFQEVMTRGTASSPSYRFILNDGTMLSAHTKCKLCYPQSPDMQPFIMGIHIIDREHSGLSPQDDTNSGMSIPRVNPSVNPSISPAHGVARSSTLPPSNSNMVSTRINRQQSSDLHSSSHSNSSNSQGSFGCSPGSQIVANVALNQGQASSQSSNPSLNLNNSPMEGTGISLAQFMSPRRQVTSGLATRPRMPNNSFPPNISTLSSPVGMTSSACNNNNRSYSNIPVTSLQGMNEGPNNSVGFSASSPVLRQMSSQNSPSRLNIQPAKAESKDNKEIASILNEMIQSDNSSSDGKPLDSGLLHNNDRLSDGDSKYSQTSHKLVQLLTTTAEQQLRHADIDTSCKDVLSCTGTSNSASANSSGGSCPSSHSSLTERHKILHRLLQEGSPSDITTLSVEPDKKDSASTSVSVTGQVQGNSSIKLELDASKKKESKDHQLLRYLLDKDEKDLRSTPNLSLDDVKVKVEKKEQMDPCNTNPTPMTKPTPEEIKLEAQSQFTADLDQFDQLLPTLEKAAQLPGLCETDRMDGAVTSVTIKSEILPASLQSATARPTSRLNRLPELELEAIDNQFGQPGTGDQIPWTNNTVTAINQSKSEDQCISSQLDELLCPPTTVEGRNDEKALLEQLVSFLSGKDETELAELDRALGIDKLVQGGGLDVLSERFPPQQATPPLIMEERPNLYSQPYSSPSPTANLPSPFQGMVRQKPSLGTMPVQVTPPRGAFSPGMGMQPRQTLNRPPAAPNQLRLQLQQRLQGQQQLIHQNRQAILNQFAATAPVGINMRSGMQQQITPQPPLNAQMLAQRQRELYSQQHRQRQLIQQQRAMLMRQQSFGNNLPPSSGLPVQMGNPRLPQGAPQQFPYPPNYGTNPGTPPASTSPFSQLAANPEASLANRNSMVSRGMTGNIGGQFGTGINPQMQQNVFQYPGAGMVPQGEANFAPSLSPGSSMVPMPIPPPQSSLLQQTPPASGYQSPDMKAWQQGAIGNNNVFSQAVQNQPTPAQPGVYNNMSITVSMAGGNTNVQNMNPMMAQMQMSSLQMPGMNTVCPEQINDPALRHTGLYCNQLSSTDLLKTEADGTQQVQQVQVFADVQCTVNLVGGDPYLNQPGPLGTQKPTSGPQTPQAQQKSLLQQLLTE
Nuclear receptor coactivator 3 (Homo sapiens), sequence (Q9Y6Q9 whole entry, looked up, the tested form may be a part): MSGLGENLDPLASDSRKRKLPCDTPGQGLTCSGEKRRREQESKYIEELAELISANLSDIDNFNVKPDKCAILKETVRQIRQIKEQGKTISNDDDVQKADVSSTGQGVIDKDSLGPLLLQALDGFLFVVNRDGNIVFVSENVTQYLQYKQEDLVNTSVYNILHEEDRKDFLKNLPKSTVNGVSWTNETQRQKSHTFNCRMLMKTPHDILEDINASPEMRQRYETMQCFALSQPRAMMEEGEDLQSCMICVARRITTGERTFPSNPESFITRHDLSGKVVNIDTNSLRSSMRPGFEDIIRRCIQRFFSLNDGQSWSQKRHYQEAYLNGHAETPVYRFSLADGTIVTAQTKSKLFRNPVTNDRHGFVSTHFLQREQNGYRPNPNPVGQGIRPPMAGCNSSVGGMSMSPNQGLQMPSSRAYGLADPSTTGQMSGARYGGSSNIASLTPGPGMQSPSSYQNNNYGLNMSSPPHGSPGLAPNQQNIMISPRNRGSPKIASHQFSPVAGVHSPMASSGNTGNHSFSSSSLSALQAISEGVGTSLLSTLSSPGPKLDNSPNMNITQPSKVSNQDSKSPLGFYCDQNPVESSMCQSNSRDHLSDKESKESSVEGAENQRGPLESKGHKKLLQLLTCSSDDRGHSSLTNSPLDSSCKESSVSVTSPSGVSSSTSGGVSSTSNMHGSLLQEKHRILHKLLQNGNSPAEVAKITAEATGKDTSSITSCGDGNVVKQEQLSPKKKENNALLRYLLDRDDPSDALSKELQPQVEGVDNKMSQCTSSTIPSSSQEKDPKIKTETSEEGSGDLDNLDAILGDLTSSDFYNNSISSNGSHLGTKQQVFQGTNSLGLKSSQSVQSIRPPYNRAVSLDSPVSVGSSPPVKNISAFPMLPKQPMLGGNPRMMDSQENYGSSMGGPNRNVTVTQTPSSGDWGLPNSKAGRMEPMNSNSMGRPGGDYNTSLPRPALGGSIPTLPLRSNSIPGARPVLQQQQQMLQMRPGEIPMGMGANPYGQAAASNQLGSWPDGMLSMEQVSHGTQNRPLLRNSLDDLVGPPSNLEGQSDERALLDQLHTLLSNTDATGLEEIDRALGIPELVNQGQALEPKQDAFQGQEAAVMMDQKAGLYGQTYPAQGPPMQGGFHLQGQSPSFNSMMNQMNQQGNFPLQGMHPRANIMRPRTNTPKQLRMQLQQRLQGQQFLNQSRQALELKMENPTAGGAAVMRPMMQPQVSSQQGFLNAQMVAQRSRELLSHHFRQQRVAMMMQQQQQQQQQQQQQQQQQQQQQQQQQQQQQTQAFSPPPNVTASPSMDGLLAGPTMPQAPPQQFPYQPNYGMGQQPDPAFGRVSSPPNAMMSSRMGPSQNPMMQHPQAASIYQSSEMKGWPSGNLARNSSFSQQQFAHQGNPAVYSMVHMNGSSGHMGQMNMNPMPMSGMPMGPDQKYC
COUP transcription factor 2 (Homo sapiens), sequence (P24468 whole entry, looked up): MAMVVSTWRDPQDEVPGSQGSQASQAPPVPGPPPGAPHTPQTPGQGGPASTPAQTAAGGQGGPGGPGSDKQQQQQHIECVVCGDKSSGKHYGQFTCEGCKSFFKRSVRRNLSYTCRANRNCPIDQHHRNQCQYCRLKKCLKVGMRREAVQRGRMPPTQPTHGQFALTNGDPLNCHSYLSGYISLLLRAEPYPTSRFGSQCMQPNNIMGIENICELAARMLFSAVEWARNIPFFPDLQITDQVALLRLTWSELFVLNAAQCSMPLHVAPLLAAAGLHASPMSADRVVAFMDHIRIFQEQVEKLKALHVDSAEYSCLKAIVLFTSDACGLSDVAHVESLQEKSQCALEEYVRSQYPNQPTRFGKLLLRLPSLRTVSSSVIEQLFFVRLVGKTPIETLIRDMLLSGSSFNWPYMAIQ

What is called inhibition is the relative decrease from the control value, in per cent. Consider `C=CCN(CC=C)c1ncnc2[nH]ncc12`, for which the inhibition in assay [1] was 71.4% (active); in assay [2], 50.9% (active); in assay [3] it was 53.9% (active); in assay [4], 45.2% (active); in assay [5], -8.17%; in assay [6], 34.4%.
Take `CC(C)(C)OC(=O)NCCCCCNC(=O)c1nc[nH]c1C(=O)NCCCCCNC(=O)OC(C)(C)C`: the inhibition in assay [1] is 5.02%; in assay [2] it was 13.7%; in assay [3], -20%; in assay [4] it was 35.1% (active); in assay [5] it was 24.2%; in assay [6] it was 34.1%.
In the case of `c1ccc2c(-c3ccc4nncn4c3)cncc2c1`, the inhibition in assay [1] was 79% (active); in assay [2] it was 54.1% (active); in assay [3], 65.9% (active); in assay [4], 56.4% (active); in assay [5] it was -5.43%; in assay [6], 46.3%.
On to `COc1cccc(N(C(=O)CCl)C(C(=O)NCCc2ccccc2)c2cccs2)c1` (stereo unspecified), for which the inhibition is 60.3% (active) in assay [1]; 36% (active) in assay [2]; 24.3% in assay [3]; 34% (active) in assay [4]; 27.8% in assay [5]; 63.3% (active) in assay [6].
As to `O=C(CN1C(=O)c2ccccc2S1(=O)=O)N1CCc2ccccc21`, the inhibition in assay [1] was 60.5% (active); in assay [2] it was 60.9% (active); in assay [3], 40.8%; in assay [4], 65.1% (active); in assay [5], 65.5% (active); in assay [6], 85.9% (active). Also, the inhibition is 65.9% (active) in assay [7] and 74.9% (active) in assay [8].
As for `C=CCSc1nsc(NC(=O)Nc2cccc(C(C)=O)c2)n1`, the inhibition is 44% (active) in assay [1]; 31.2% (active) in assay [2]; 46.4% in assay [3]; 27.2% (active) in assay [4]; -25.7% in assay [5]; 17.3% in assay [6]. In addition, the inhibition in assay [7] is -25.6%; in assay [8] it was 2.43%.
`COC(=O)Cc1[nH]n(-c2nc3ccccc3s2)c(=O)c1C(C)=Nc1ccc(OC)cc1`: the inhibition was 85.2% (active) in assay [1]; 78.4% (active) in assay [2]; 71.8% (active) in assay [3]; 73.8% (active) in assay [4]; 91.5% (active) in assay [5]; 93.9% (active) in assay [6].
